# Assay results reported in publication PMC5540273 (PLoS ONE, 2017).
# Test system: T1, RSK4(Kin.Dom.2-C-terminal)
# T1 construct: gene RPS6KA6
# 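Note: kd values determined as follow-up on hits from a single-replicate KINOMEscan panel screen.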
row,SMILES,Kd
1,Nc1nc(-c2ccccc2F)c(-c2ccnc3ccccc23)s1 [GW560459],0.028 µM
2,CCc1nc(-c2cccc(C)c2)c(-c2ccncc2)s1,0.12 µM
3,OCCCNc1nccc(-c2c(-c3cccc(C(F)(F)F)c3)nn3cc(C(F)(F)F)ccc23)n1 [GW630813],2.7 µM
